Screen size: about 310,000 compounds; about 3,300 (1.1%) were called active.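 The calls were made as follows: active = B-score under library mean minus 3 SD, initial fluorescence not abnormally high, positive integrated signal ratio; inactive = the rest.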 Shown is part of a subset that was picked to be rich in actives.

The values below come from PubChem BioAssay AID2553 (Johns Hopkins Ion Channel Center, 2010).

Short transient receptor potential channel 6 (Mus musculus), sequence (Q61143 whole entry, looked up): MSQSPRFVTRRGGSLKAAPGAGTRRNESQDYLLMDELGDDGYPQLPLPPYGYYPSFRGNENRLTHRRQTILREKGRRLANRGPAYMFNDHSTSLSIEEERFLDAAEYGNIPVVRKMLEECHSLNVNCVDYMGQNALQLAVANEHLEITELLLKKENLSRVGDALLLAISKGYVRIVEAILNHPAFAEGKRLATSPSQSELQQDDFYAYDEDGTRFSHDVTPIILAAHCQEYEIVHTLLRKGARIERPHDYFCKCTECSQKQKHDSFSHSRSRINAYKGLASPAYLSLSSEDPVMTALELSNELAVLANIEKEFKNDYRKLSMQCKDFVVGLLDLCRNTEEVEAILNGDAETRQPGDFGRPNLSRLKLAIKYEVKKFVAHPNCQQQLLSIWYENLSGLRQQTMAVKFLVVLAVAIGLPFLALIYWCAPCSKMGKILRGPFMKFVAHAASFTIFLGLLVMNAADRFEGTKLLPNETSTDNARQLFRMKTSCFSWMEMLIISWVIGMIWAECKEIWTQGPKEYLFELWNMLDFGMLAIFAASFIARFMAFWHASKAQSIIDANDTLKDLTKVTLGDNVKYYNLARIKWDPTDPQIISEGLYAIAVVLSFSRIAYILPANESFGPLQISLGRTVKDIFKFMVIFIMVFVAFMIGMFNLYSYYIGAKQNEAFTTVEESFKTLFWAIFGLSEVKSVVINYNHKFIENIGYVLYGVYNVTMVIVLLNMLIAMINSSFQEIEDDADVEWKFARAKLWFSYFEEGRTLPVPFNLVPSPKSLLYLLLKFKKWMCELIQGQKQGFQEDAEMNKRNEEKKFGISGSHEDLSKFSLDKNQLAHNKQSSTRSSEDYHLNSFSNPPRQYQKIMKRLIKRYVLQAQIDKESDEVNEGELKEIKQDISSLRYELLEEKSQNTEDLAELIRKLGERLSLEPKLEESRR

The assay addresses Short transient receptor potential channel 6 (Mus musculus) (UniProt Q61143). The assay is described as follows: mouse TRPC6 channel inhibitors, primary screen, cell-based, HEK293, membrane potential dye (AID 2553).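 As to B-score: B-score derived from integrated fluorescence ratio over the kinetic read; more negative B-score means stronger inhibition of depolarization.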 The following applies: ACh-evoked depolarization, at 10 µM; active compounds read low.
On to `Cc1cc2c(cc1S(=O)(=O)CCC(=O)NCc1ccccc1)OCC(=O)N2`, for which the B-score result is “inactive”.
Then `COCC(=O)Nc1cc(C(=O)OC)cc(C(=O)OC)c1`, with “inactive”; and `CN(CC(=O)Nc1ccccc1[N+](=O)[O-])Cc1ccc(Br)cc1`, with -5.44 (active).
The entry for `O=S(=O)(c1ccc(Br)c2ccccc12)N1CCOCC1` is “inactive”.
Then `COc1ccc(-c2ccc3nnc(SCC(=O)Nc4ccc(NC(C)=O)cc4)n3n2)cc1`, with “inactive”; and `Cc1cc2c(=O)n(CC(=O)NCC(=O)Nc3ccc(C(C)C)cc3)cnc2s1`, with “inactive”.
For the compound `CC1CCCN(CC(=O)Nc2cc(Cl)ccc2Oc2ccccc2)C1` (centres undefined), the B-score result is “inactive”.
On to `COc1cc2c(cc1OC)C(/C=C/c1ccco1)=NCC2`, for which the B-score is -5.37 (active).
Then `CCOc1ccc(C2/C(=C(/O)c3ccc4c(c3)CC(C)O4)C(=O)C(=O)N2CCCn2ccnc2)cc1` (centres undefined), with “inactive”.
Then `O=C(CCCN1C(=O)c2cccc3cccc(c23)C1=O)N1CCN(Cc2ccc3c(c2)OCO3)CC1`, with -6.03 (active); and `Cc1ccc2c(c1)N(CC(=O)N1CCC(O)CC1)C(=O)CO2`, with “inactive”.
On to `COc1ccccc1CCNC(=O)C(=O)NCCC1CCCCN1S(=O)(=O)c1cccs1` (centres undefined), for which the B-score entry is “inactive”.
As for `CC(C)CCNc1nc(N2CCCC2)c2c(c1C#N)CCN(C)C2`, the B-score is -6.63 (active).
The entry for `O=[N+]([O-])c1ccccc1/C=C/CN1CCC(O)CC1` is “inactive”.
Take `CN=C1C=C/C(=N/N=c2\ccn(O)cc2C)C=C1C`: the B-score entry was “inactive”.
Then `CCOC(=O)/C=C/CN(C(=O)OC(C)(C)C)S(=O)(=O)N1CC=CC1`, with “inactive”; and `Cc1cc(C)c2nc(-c3ccco3)cc(C(=O)O)c2c1`, with “inactive”; and `Cc1ccc2nc(C)c3c(c2c1)N(c1ccccc1)CC3`, with -8.61 (active).
Then `CCOc1cccc(/C(O)=C2/C(=O)C(=O)N(CCOC)C2c2ccncc2)c1` (centres undefined), with “inactive”.
The entry for `OCCN1CCN(C(=S)c2ccc(-c3ccccc3)cc2)CC1` is “inactive”; for `CCS(=O)(=O)N1CCC(C(=O)N2CCN(c3ccccc3)CC2)CC1` it is “inactive”; for `COc1ccc(CNC(=O)C(=O)NCC2OCCN2C(=O)c2ccc(OC)cc2)cc1` (centres undefined) it is “inactive”.
With `O=C(O)c1ccccc1C(=O)Nc1ccccc1[N+](=O)[O-]`, the B-score result was “inactive”.
Then `Cc1cc(Nc2ccc(C(=O)N3CCCCC3)cc2)c2cccc(C)c2n1`, with “inactive”; and `Cc1nc(N=C(N)N)nc2c(C)cccc12`, with -7.08 (active); and `Cc1ccc(C(O)P(=O)(OC(C)C)c2ccc(N(C)C)cc2)cc1` (centres undefined), with “inactive”.
Then `O=C(Cn1cc(-c2nnnn2-c2ccc(Cl)cc2)c(=O)c2ccccc21)c1ccccc1`, with “inactive”; and `CCNC(=O)Nc1ccc(S(=O)(=O)Nc2cnc(C)nc2C)cc1`, with “inactive”.
Then `CCc1ccccc1NC(=O)CSc1nnc([C@@H](NC(=O)OC(C)(C)C)C(C)C)o1`, with “inactive”; and `c1ccc(-n2nnnc2-c2cccnc2)cc1`, with “inactive”; and `Cc1ccc(NC(=S)N(CCCN2CCCC2)Cc2cccn2Cc2ccc(Cl)cc2)cc1`, with -5.03 (active).
Turning to `O=C(N/N=C\c1cccnc1)c1cc(-c2ccccc2)nc2c(Cl)cccc12`, the B-score entry was “inactive”.
Then `Cn1nc(C(F)(F)F)c(-c2ccc(F)cc2)c1NC(=O)CSCC(=O)O`, with “inactive”; and `Cc1ccccc1Cn1c(=O)[nH]c2ccccc21`, with “inactive”; and `CC1CC(C)CN(C/C=C/c2ccccc2[N+](=O)[O-])C1` (centres undefined), with -10.9 (active).
The entry for `Cc1cccc(NS(=O)(=O)c2ccc(-c3cnc(C4CC4)o3)cc2)c1` is “inactive”.
The entry for `Cc1c(C(=O)c2cccc([N+](=O)[O-])c2)c2ccccn2c1CCC#N` is “inactive”; for `COc1ccccc1N1CC(C(=O)Nc2nnc(SCC(=O)NC(C)C)s2)CC1=O` (centres undefined) it is “inactive”; for `CC(C)NC(=O)COCc1cc(-c2ccc3c(c2)OCO3)on1` it is “inactive”.
For the compound `COc1nc(N=C(N)N)nc2c(C)cccc12`, the B-score result is “inactive”.
The entry for `CCOC(=O)CCc1c(C)c(C#N)c2[nH]c3ccccc3n2c1=O` is “inactive”; for `O=S(=O)(NCc1ccc(Cl)cc1Cl)c1cccs1` it is “inactive”.
The entry for `COC(=O)Cn1c2ccc(C)cc2c2nc(C)sc21` is “inactive”.
Regarding `CC(=O)c1ccc(N2CCN(C(=O)c3ccc4nc[nH]c4c3)CC2)cc1`, the B-score entry was “inactive”.
With `COCC1CCN(C(=O)C2CCC(=O)N(Cc3cccc(C(F)(F)F)c3)C2)CC1` (centres undefined), the B-score entry was “inactive”.
Then `Cc1ccc2c(c1)C1CN(C)CCC1N2C(=S)Nc1ccc(OC(F)F)cc1` (centres undefined), with “inactive”; and `NC(=O)C1=C[C@H](c2csc3ccccc23)C[C@H](OCc2ccc(CO)cc2)O1`, with “inactive”; and `COc1ccc(C(=O)C2CCCN(Cc3cccn3-c3ccccn3)C2)c(C)c1` (centres undefined), with -12.5 (active).
Then `COc1cc(/C=C/C(=O)N2c3ccccc3Sc3ccc(C(F)(F)F)cc32)cc(OC)c1OC`, with “inactive”.
Turning to `CC(=O)NC(C)c1nc2ccccc2n1Cc1ccccc1F` (centres undefined), the B-score entry was “inactive”.
Then `O=C(COc1ccccc1)Nc1ccc(N2CCN(C(=O)c3cccs3)CC2)cc1`, with “inactive”; and `Cc1nc2ccc(C(=O)N3CCN(c4ccccc4)CC3)cc2s1`, with “inactive”.
The entry for `CCC(=O)c1ccc(N2CCN(C(=O)c3cc([N+](=O)[O-])ccc3F)CC2)c(F)c1` is “inactive”.
The entry for `COc1ccc(CNC(=O)CN2CCC(n3nnc4cc(F)ccc43)CC2)cc1` is “inactive”; for `O=[N+]([O-])c1ccccc1Nc1ccc(O)cc1` it is -5.49 (active); for `CC(=O)NS(=O)(=O)c1ccc2c(c1)Cc1cc(S(=O)(=O)NC(C)=O)ccc1-2` it is “inactive”.
With `Cc1ccc2[nH]cc(CCNC(=O)C3CCCCC3)c2c1`, the B-score entry is “inactive”.
Then `Cc1ccc(-c2cc(C(=O)NC3CCN(Cc4ccccc4)CC3)c3ccccc3n2)cc1`, with “inactive”.
The entry for `NC(=O)COc1ccc(/C=N/NC(=O)C2CCCN2S(=O)(=O)c2ccc(Cl)cc2)cc1` (centres undefined) is “inactive”; for `C=CCOc1ccc(/C=C/C(=O)OCC(=O)NC2CCCCCC2)cc1` it is “inactive”.
`O=S(=O)(Cc1ccccc1)c1nc2ccccc2n1Cc1ccccn1`: the B-score entry was “inactive”.
Then `CN(Cc1cccc2ncccc12)C(=O)CC1C(=O)NCCN1Cc1ccc(F)cc1` (centres undefined), with “inactive”; and `Cc1ccc(S(=O)(=O)N2CCN(c3ccccc3)CC2)cc1C`, with “inactive”.
For the compound `CCOC(=O)N1CCN(C(=S)Nc2ccc(C)cc2C)CC1`, the B-score result was “inactive”.
The entry for `CCCCn1c(=O)c(C(C)=O)c(O)c2ccccc21` is “inactive”; for `COC(=O)[C@@H]1C[C@H]2CC[C@H](O)C[C@H]2N1Cc1ccc(N2CCN(C)CC2)cc1` it is “inactive”.
The entry for `Cc1[nH]c2c(C(=O)N3CCCC(CCC(=O)NCc4ccccc4F)C3)cccc2c1C` (centres undefined) is “inactive”; for `CCc1c(O)nc(SCC(=O)Nc2ccccc2)n(C(C)CC)c1=O` (centres undefined) it is “inactive”; for `Cc1cccc(N2CCN(C(C)C(=O)N3CCc4ccccc43)CC2)c1C` (centres undefined) it is “inactive”.
Then `COc1ccccc1NS(=O)(=O)N(C)C`, with “inactive”; and `CCN1CCN(c2c(Cl)cccc2NC(=O)c2ccc(Br)o2)CC1`, with -12.2 (active).
`O=c1c(-c2ccc(Cl)cc2)[n+]([O-])c2ccccc2n1OCc1nc2ccccc2[nH]1`: the B-score result was “inactive”.
Take `CCC(C)(C)NC(=O)CN(C(=O)CCC(=O)Nc1nccs1)c1ccc2c(c1)OCO2`: the B-score is -5.2 (active).
The entry for `CCn1c(C)cc(=O)cc1-c1ccc(Cl)cc1` is “inactive”; for `CCc1ccc(OCC(=O)N(Cc2ccccc2)C2CCS(=O)(=O)C2)cc1` (centres undefined) it is -6.07 (active).
For `C/C(=N\NC(=O)C1(C)CC1(Br)Br)c1ccc(C)cc1C` (centres undefined), the B-score result was “inactive”.
Then `O=C(Nc1cccc(Cl)c1)c1cc([N+](=O)[O-])ccc1N1CCN(CCO)CC1`, with “inactive”; and `Cc1ccc(C(=O)Nc2sc(Cc3ccc4c(c3)OCO4)c(C)c2C(N)=O)cc1`, with “inactive”.
For the compound `N#Cc1cccc(CSc2ncnc(N)n2)c1`, the B-score entry is “inactive”.
Then `CCN(CC)CCNc1nc(-c2ccc(OC(F)F)cc2)c(C)s1`, with -6.16 (active); and `CCOC(=O)CNC(=O)N1c2ccccc2Sc2ccccc21`, with “inactive”.
`COc1ccccc1OCC(O)CN1CCOCC1` (centres undefined): the B-score entry was “inactive”.
Then `O=C(CSc1nc2ccccc2[nH]1)N/N=C/C=C\c1ccccc1[N+](=O)[O-]`, with “inactive”.
The figure for `CCCc1cc(=S)n2c([nH]c3ccccc32)c1C#N` is -12.9 (active); for `Fc1ccccc1Cn1cnc(NC(=S)NCCc2ccccc2)n1` it is “inactive”; for `CCOc1ccc(NC(=O)CSc2nncn2C)cc1` it is “inactive”.
Then `COc1ccc(OCc2cc(C(=O)N3CCCC3)no2)c2ccccc12`, with “inactive”; and `COC(=O)c1c(NC(=O)c2ccc(S(=O)(=O)N3CCOCC3)cc2)sc2c1CCN(C(C)C)C2`, with -5.88 (active); and `Cc1c(CCOC(=O)c2cc([N+](=O)[O-])ccc2Cl)sc[n+]1CCCCS(=O)(=O)[O-]`, with “inactive”.
With `Cn1nnnc1SCC(=O)N1CCN(C(c2ccccc2)c2ccccc2)CC1`, the B-score result was “inactive”.
As for `Cc1cccc(-[n+]2c(-c3cccc(Br)c3)[nH]c3nc4ccccc4nc32)c1`, the B-score was -6.45 (active).
Then `Cc1cc(C)c2oc(C(=O)Nc3ccc(S(=O)(=O)Nc4nccc(C)n4)cc3)cc(=O)c2c1`, with “inactive”; and `O=[N+]([O-])c1ccccc1/C=C/CN1CCCC(CO)C1` (centres undefined), with “inactive”; and `Cn1c(=O)c2c(nc(NCCNC(=O)c3ccco3)n2Cc2ccccc2F)n(C)c1=O`, with “inactive”.
The entry for `COc1ccc(C(=O)C2CCCN(C(=O)c3cc(C)on3)C2)cc1F` (centres undefined) is “inactive”.
Then `CCc1nc(NCCO)c(C#N)c2c1CCCC2`, with “inactive”; and `O=C(CN1CCCCCC1)N1c2ccccc2Sc2ccc(C(F)(F)F)cc21`, with -5.15 (active); and `Cc1ccc2nc3c(cc(C(=O)NCCc4ccccc4)c(=N)n3CC3CCCO3)c(=O)n2c1` (centres undefined), with “inactive”.
On to `O=C1c2ccccc2C(=O)c2c1cccc2N1CCN(C/C=C/c2ccccc2)CC1`, for which the B-score result is “inactive”.
Turning to `COc1ccc(Cl)cc1NC(=O)CCS(=O)(=O)c1cc2c(cc1C)NC(=O)CO2`, the B-score was -5.71 (active).
The entry for `Nc1nc(NCCCN2CCOCC2)nc(Nc2ccccc2)c1[N+](=O)[O-]` is “inactive”.
The entry for `CCC(C)(C)NC(=O)CN(C(=O)CCC(=O)Nc1cc(C)ccn1)c1ccc2c(c1)OCCO2` is “inactive”; for `COc1cccc(NC(=O)Nc2nnc(N3CCCCC3C)s2)c1` (centres undefined) it is “inactive”.
The entry for `O=C(CSc1nnc(SCc2ccc(Cl)cc2)s1)N/N=C/c1ccccc1Cl` is “inactive”; for `CC(NC(=O)c1ccc(N2CCNCC2)c([N+](=O)[O-])c1)C12CC3CC(CC(C3)C1)C2` (centres undefined) it is “inactive”.
Turning to `c1ccc(C2CNCc3c2ccc2ccccc32)cc1` (centres undefined), the B-score is -5 (active).
Then `Cc1csc2ncc(C(=O)N(Cc3ccccc3)c3ccccn3)c(=O)n12`, with “inactive”.
Then `O=C(CN1C(=O)CSC1=O)N1CCCC(Nc2ccc(F)cc2)C1` (centres undefined), with “inactive”; and `CC(NCc1ccccc1OC1CCCC1)c1ccccc1` (centres undefined), with -8.19 (active); and `CC1(C)O[C@H]2CC(=O)OCC23[C@H]2CC[C@@]4(C)[C@H](c5ccoc5)OC(=O)[C@H]5O[C@]54[C@]2(C)C(=O)C[C@@H]13` (some centres undefined), with “inactive”.
With `O=C(Nc1ccc(OCC(=O)N2CCOCC2)cc1)c1cc(F)c(F)cc1Cl`, the B-score result is “inactive”.
Turning to `Cc1nc(C(=O)Nc2ccc(Cl)cc2)sc1C1(C)CC(c2ccccc2)=NO1` (centres undefined), the B-score entry was “inactive”.
Then `CCn1cc(C(=O)OCC(=O)Nc2cccc(C)c2)c(=O)c2ccc(C)nc21`, with “inactive”; and `CC(=O)c1cc(NC(=O)c2ccccc2)c(=O)oc1/C=C/N(C)C`, with -5.52 (active).
